Experimental data taken from paper PMC12135187, “A role for pH dynamics regulating transcription factor DNA-binding selectivity”.
In all, about 1,100 sequences were measured (“relative enrichment”: median about 0.38, highest 2% from about 0.66 on). Only a selection was taken, and the highest values are over-represented in it overall.

biological target: T1, FOXC2 DBD WT (UniProt Q99958 72-172); assay: SELEX-seq (GST pull-down, four rounds, 16-nt random library); pH 7.0; 20 mM HEPES, 140 mM KCl, 0.05 mM TCEP-HCl, pH 7.0, room temperature, 30 min; 2.5 uM GST-FOXC2 DBD, 0.25 uM DNA library; high values mean tight binding; conditions: protein: recombinant; tags: N-terminal GST (pGEX-6P-2); dsDNA, one strand shown
T1 sequence: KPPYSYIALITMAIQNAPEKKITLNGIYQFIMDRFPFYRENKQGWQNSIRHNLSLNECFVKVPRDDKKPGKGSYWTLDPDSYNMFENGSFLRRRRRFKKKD
Procedure, shortened: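 GST-tagged FOXC2 DNA-binding domain (E. coli-expressed, glutathione-purified) was incubated with a DNA library carrying a 16 bp randomized region, at 0.25 μM DNA and 2.5 μM protein, for 30 min at RT in 20 mM HEPES, 140 mM KCl, 0.05 mM TCEP–HCl, pH 7. Complexes were captured on glutathione Sepharose beads, washed, heat-eluted and PCR-amplified over four rounds. Initial and selected libraries were Illumina MiniSeq sequenced. Relative enrichment came from the Bioconductor SELEX R package.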

Question: With ACCCAT as the sequence, how does the binding signal read?
Answer: 0.43 relative enrichment

Question: Which binding signal does the source give for AATAAT here?
Answer: 0.309 relative enrichment

Question: TTCACT was tested. Which binding signal did it give?
Answer: 0.426 relative enrichment

Question: ACAAGA was tested. Which binding signal did it give?
Answer: 0.322 relative enrichment

Question: How did the binding signal turn out when TTACAA was run?
Answer: 0.36 relative enrichment

Question: AGTCTA was tested. Which binding signal did it give?
Answer: 0.54 relative enrichment

Question: Which binding signal does the source give for AAAGCA here?
Answer: 0.341 relative enrichment

Question: With ATATGC as the sequence, how does the binding signal read?
Answer: 0.286 relative enrichment

Question: How did the binding signal turn out when GTGTCA was run?
Answer: 0.372 relative enrichment

Question: TAAGCA was tested. Which binding signal did it give?
Answer: 0.814 relative enrichment

Question: CCCTTG was tested. Which binding signal did it give?
Answer: 0.444 relative enrichment

Question: With ACTTCA as the sequence, how does the binding signal read?
Answer: 0.453 relative enrichment

Question: With TGTCAA as the sequence, how does the binding signal read?
Answer: 0.457 relative enrichment

Question: With ACTACA as the sequence, how does the binding signal read?
Answer: 0.297 relative enrichment

Question: Which binding signal does the source give for AATACT here?
Answer: 0.328 relative enrichment

Question: How did the binding signal turn out when ATCTAG was run?
Answer: 0.559 relative enrichment

Question: How did the binding signal turn out when CTGCAT was run?
Answer: 0.524 relative enrichment

Question: AAAGTG was tested. Which binding signal did it give?
Answer: 0.343 relative enrichment

Question: CTTCGT was tested. Which binding signal did it give?
Answer: 0.674 relative enrichment

Question: How did the binding signal turn out when AAACCC was run?
Answer: 0.354 relative enrichment

Question: With ATAGTC as the sequence, how does the binding signal read?
Answer: 0.461 relative enrichment

Question: CAATTC was tested. Which binding signal did it give?
Answer: 0.306 relative enrichment

Question: How did the binding signal turn out when CAATAA was run?
Answer: 0.513 relative enrichment

Question: Which binding signal does the source give for AATTAG here?
Answer: 0.241 relative enrichment

Question: How did the binding signal turn out when CATCGC was run?
Answer: 0.711 relative enrichment

Question: For CATCGT, which binding signal is on record?
Answer: 0.553 relative enrichment

Question: How did the binding signal turn out when AAAACA was run?
Answer: 0.264 relative enrichment

Question: GCTCAA was tested. Which binding signal did it give?
Answer: 0.305 relative enrichment

Question: How did the binding signal turn out when CACGTA was run?
Answer: 0.469 relative enrichment

Question: With GATCTT as the sequence, how does the binding signal read?
Answer: 0.497 relative enrichment

Question: Which binding signal does the source give for TAAACA here?
Answer: 0.701 relative enrichment

Question: Which binding signal does the source give for CATGCA here?
Answer: 0.513 relative enrichment

Question: With TCATCT as the sequence, how does the binding signal read?
Answer: 0.546 relative enrichment

Question: How did the binding signal turn out when AACTAC was run?
Answer: 0.312 relative enrichment

Question: With TTCTTC as the sequence, how does the binding signal read?
Answer: 0.673 relative enrichment

Question: With TACGTC as the sequence, how does the binding signal read?
Answer: 0.674 relative enrichment

Question: TCTCTA was tested. Which binding signal did it give?
Answer: 0.45 relative enrichment

Question: AAAGTT was tested. Which binding signal did it give?
Answer: 0.3 relative enrichment

Question: How did the binding signal turn out when CTCATT was run?
Answer: 0.311 relative enrichment

Question: Which binding signal does the source give for ATAAGC here?
Answer: 0.803 relative enrichment

Question: For TACCCT, which binding signal is on record?
Answer: 0.504 relative enrichment

Question: TGGTAA was tested. Which binding signal did it give?
Answer: 0.428 relative enrichment

Question: How did the binding signal turn out when AAACCG was run?
Answer: 0.336 relative enrichment

Question: AACTTC was tested. Which binding signal did it give?
Answer: 0.432 relative enrichment

Question: For TCTAAC, which binding signal is on record?
Answer: 0.304 relative enrichment

Question: TAGTCA was tested. Which binding signal did it give?
Answer: 0.442 relative enrichment

Question: Which binding signal does the source give for TCTTCT here?
Answer: 0.66 relative enrichment

Question: For ACCCTT, which binding signal is on record?
Answer: 0.488 relative enrichment

Question: How did the binding signal turn out when ATCAAT was run?
Answer: 0.463 relative enrichment

Question: For AAAGAT, which binding signal is on record?
Answer: 0.356 relative enrichment

Question: Which binding signal does the source give for AAACGA here?
Answer: 0.433 relative enrichment

Question: For CTGTTA, which binding signal is on record?
Answer: 0.238 relative enrichment

Question: With CTCTTT as the sequence, how does the binding signal read?
Answer: 0.469 relative enrichment

Question: How did the binding signal turn out when CACTGC was run?
Answer: 0.574 relative enrichment

Question: For CGTCAT, which binding signal is on record?
Answer: 0.583 relative enrichment

Question: How did the binding signal turn out when ATGCTA was run?
Answer: 0.343 relative enrichment

Question: With CACCTC as the sequence, how does the binding signal read?
Answer: 0.731 relative enrichment

Question: How did the binding signal turn out when CAAACA was run?
Answer: 0.57 relative enrichment

Question: With ACATTA as the sequence, how does the binding signal read?
Answer: 0.277 relative enrichment

Question: How did the binding signal turn out when ACGATA was run?
Answer: 0.322 relative enrichment

Question: With CAATGC as the sequence, how does the binding signal read?
Answer: 0.376 relative enrichment

Question: Which binding signal does the source give for CACCTG here?
Answer: 0.535 relative enrichment

Question: How did the binding signal turn out when TCCAAA was run?
Answer: 0.348 relative enrichment

Question: With AGGATA as the sequence, how does the binding signal read?
Answer: 0.311 relative enrichment

Question: How did the binding signal turn out when CCGTTG was run?
Answer: 0.343 relative enrichment

Question: GCTACA was tested. Which binding signal did it give?
Answer: 0.348 relative enrichment

Question: With ACAATA as the sequence, how does the binding signal read?
Answer: 0.351 relative enrichment

Question: For CCTCAT, which binding signal is on record?
Answer: 0.455 relative enrichment

Question: How did the binding signal turn out when AAATTC was run?
Answer: 0.343 relative enrichment

Question: Which binding signal does the source give for ATTAGG here?
Answer: 0.356 relative enrichment

Question: For ACGAAA, which binding signal is on record?
Answer: 0.388 relative enrichment

Question: For CTCTTG, which binding signal is on record?
Answer: 0.394 relative enrichment

Question: With CAGACT as the sequence, how does the binding signal read?
Answer: 0.612 relative enrichment

Question: With ACCATG as the sequence, how does the binding signal read?
Answer: 0.559 relative enrichment

Question: How did the binding signal turn out when TGACAA was run?
Answer: 0.337 relative enrichment

Question: Which binding signal does the source give for CACTTC here?
Answer: 0.726 relative enrichment

Question: With CAGTAA as the sequence, how does the binding signal read?
Answer: 0.415 relative enrichment

Question: Which binding signal does the source give for AATCGT here?
Answer: 0.337 relative enrichment

Question: AGGTTG was tested. Which binding signal did it give?
Answer: 0.313 relative enrichment

Question: Which binding signal does the source give for ACTTCT here?
Answer: 0.502 relative enrichment

Question: How did the binding signal turn out when TATACA was run?
Answer: 0.505 relative enrichment

Question: Which binding signal does the source give for AACTCA here?
Answer: 0.249 relative enrichment

Question: TCCTAT was tested. Which binding signal did it give?
Answer: 0.313 relative enrichment

Question: Which binding signal does the source give for TACGTA here?
Answer: 0.539 relative enrichment

Question: How did the binding signal turn out when CATACG was run?
Answer: 0.448 relative enrichment

Question: With CAACGC as the sequence, how does the binding signal read?
Answer: 0.322 relative enrichment

Question: How did the binding signal turn out when TCTTTC was run?
Answer: 0.55 relative enrichment

Question: How did the binding signal turn out when AGCGTA was run?
Answer: 0.542 relative enrichment

Question: AAGCAG was tested. Which binding signal did it give?
Answer: 0.486 relative enrichment

Question: AATAAA was tested. Which binding signal did it give?
Answer: 0.839 relative enrichment

Question: For CCTTCT, which binding signal is on record?
Answer: 0.774 relative enrichment

Question: With TAAATA as the sequence, how does the binding signal read?
Answer: 0.726 relative enrichment

Question: CTACAC was tested. Which binding signal did it give?
Answer: 0.417 relative enrichment

Question: Which binding signal does the source give for ATCTTG here?
Answer: 0.318 relative enrichment

Question: With CTTACA as the sequence, how does the binding signal read?
Answer: 0.35 relative enrichment

Question: How did the binding signal turn out when TACACC was run?
Answer: 0.418 relative enrichment

Question: AAGCTC was tested. Which binding signal did it give?
Answer: 0.44 relative enrichment

Question: Which binding signal does the source give for AAGCTA here?
Answer: 0.297 relative enrichment

Question: With ACACGG as the sequence, how does the binding signal read?
Answer: 0.442 relative enrichment

Question: For ACAGAG, which binding signal is on record?
Answer: 0.418 relative enrichment

Question: AACGTC was tested. Which binding signal did it give?
Answer: 0.372 relative enrichment

Question: With CAAATC as the sequence, how does the binding signal read?
Answer: 0.3 relative enrichment

Question: For GTTCGT, which binding signal is on record?
Answer: 0.328 relative enrichment

Question: Which binding signal does the source give for GAAATA here?
Answer: 0.451 relative enrichment

Question: For AAATAA, which binding signal is on record?
Answer: 0.891 relative enrichment

Question: With TGAACA as the sequence, how does the binding signal read?
Answer: 0.291 relative enrichment

Question: For TTTCCC, which binding signal is on record?
Answer: 0.38 relative enrichment

Question: How did the binding signal turn out when GAGTAA was run?
Answer: 0.439 relative enrichment

Question: ATACTC was tested. Which binding signal did it give?
Answer: 0.432 relative enrichment

Question: CCCATT was tested. Which binding signal did it give?
Answer: 0.378 relative enrichment

Question: With ACTGCT as the sequence, how does the binding signal read?
Answer: 0.412 relative enrichment
